HT1080NT lethal: qHTS for induction of synthetic lethality in tumor cells producing 2HG: qHTS for the HT-1080-NT fibrosarcoma cell line; Potency, µM (highest dose often 46.1 µM), without a hit: at the highest dose activity, negative = less viability, usual class: cytotoxic; AID 686970, 2013; HT-1080-NT fibrosarcoma viability, CellTiter-Glo ATP luminescence, 48 h; actives 1.6% (n = 360,000);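 also: NT is the 2HG producing partner of a matched IDH1 knockdown line; 0% = DMSO-treated cells and -100% = media-only wells without cells; nearly all actives have a fitted effect of over 55% in size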
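HT-1080-NT fibrosarcoma cells (2HG-overproducing), 750 cells/well in RPMI with 5% FBS, dosed after 2 h and incubated 48 h at 37C. CellTiter-Glo luminescence normalized to DMSO and no-cell wells; concentration-response curves fitted and classed.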
HepG2 tox: qHTS for Inhibitors of TGF-b: Cytotox Counterscreen | Potency, µM (highest dose often 46.1 µM), for inactives: at the highest dose activity change, negative = cytotoxicity, hits mostly cytotoxic | AID 588856, 2011 | HepG2 CAGA-GFP viability, ATP luminescence, 18 h | actives 0.76% (n = 410,000)
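HepG2 CAGA-GFP cells (1000/well, DMEM with 1% FBS) received compound, then TGF-beta at 500 pg/mL final, and were incubated 18 hours at 37 degrees C. Viability was read by CellTiter-Glo luminescence. Media-only wells were set as complete cell-killing and DMSO as no toxicity.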
TDP1 cell noCPT: qHTS for Inhibitors of human tyrosyl-DNA phosphodiesterase 1 (TDP1): qHTS in cells in absence of CPT; DT40 Tdp1-/- hTDP1 cells, no CPT, ATP luminescence, 48 h; Potency, µM (top dose mostly 46.2 µM), inactives show at the highest dose activity change, negative = growth inhibition, usual class: inhibitors; actives 15% (n = 420,000); also: % is scaled to controls: 0 for no effect and ±100 for the full control effect; nearly all actives have a fitted effect of over 55% in size
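Cells were dispensed at 400 per well, compounds added by pin tool, plates incubated ≥48 hr at 37 °C, then CellTiter-Glo added for 30 min at room temperature before luminescence reading. Line: DT40 Tdp1-/- complemented with hTDP1; camptothecin omitted.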
TDP1 cell CPT: qHTS for Inhibitors of human tyrosyl-DNA phosphodiesterase 1 (TDP1): qHTS in cells in presence of CPT. chicken DT40 Tdp1-/-;hTDP1 cells + 20 nM CPT, ATP luminescence, 48 h. Potency, µM (top dose mostly 46.2 µM), for inactives: top-dose activity change, negative = growth inhibition, hits mostly inhibitors. actives 12% (n = 420,000); also: % is scaled to controls: 0 for no effect and ±100 for the full control effect; nearly all actives have a fitted effect of over 55% in size
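Chicken DT40 Tdp1-/- cells complemented with human TDP1, 400 cells/well, exposed to compounds plus 20 nM camptothecin for at least 48 h at 37 C; viability read as ATP content by CellTiter-Glo luminescence.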
HT1080 IDH1KD tx: qHTS for induction of synthetic lethality in tumor cells producing 2HG: qHTS for the HT-1080-IDH1KD cell line. HT-1080 IDH1 knockdown viability, ATP luminescence, 48 h. Potency, µM (titrated, usually from 46.1 µM), for the others: top-dose activity, negative = toxicity, hits mostly cytotoxic. actives 2% (n = 360,000). AID 686971, 2013;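 also: 0% = DMSO wells and -100% = cell-free medium wells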
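Cytotoxicity counter-line: IDH1KD HT-1080, 48 h, CellTiter-Glo. Curves classed by r2, magnitude and activity.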
TGFb inhibitor: qHTS for Inhibitors of TGF-b. HepG2 CAGA-GFP TGF-b/SMAD3 reporter, GFP fluorescence, 18 h; TGF-beta stimulated, 500 pg/mL final. Potency, µM (highest dose often 46.1 µM), for inactives: top-dose activity, negative = inhibition, actives largely listed as inhibitors. actives 1.2% (n = 410,000); also: % is scaled to controls: 0 for no effect and ±100 for the full control effect; nearly all actives have a fitted effect of over 65% in size
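Inhibition was scored as loss of TGF-beta-induced (500 pg/mL final, 18 hours, 37 degrees C) GFP in HEPG2 cells carrying a CAGA-GFP reporter, in DMEM with 1% FBS. Well GFP was summed per cell; Activity was normalised to unstimulated and stimulated DMSO wells, then concentration-response fitting.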
Numbers without * were called inactive; ? = inconclusive; . = no result given. Only some compounds are listed: those with a hit (about 17% of all), similar ones and a draw of the others. Calls follow the shape of the dose curve; as a rule, active = well fitted curve in the direction sought with a large enough effect; inconclusive = small, poorly fitted or top-dose-only effect, or another doubt; inactive = no such curve, though single readings can be large; an effect the other way counts as inactive or inconclusive. Potency is read from the fitted curve at half-maximal effect.

SMILES	HT1080NT lethal	HepG2 tox	TDP1 cell noCPT	TDP1 cell CPT	HT1080 IDH1KD tx	TGFb inhibitor
CC[C@]12C(=O)N(C)C[C@H]([C@@H]3C(=O)N(Cc4ccccc4)C(=O)[C@@H]31)N2C(=O)c1ccc(F)cc1	12%	-42%	-7%	-2%	13%	2%
CCOc1ccccc1C(=O)NCc1ccc2c(c1)CCN2C(C)=O	.	2%	1.6µM*	0.92µM*	.	1%
COC(=O)c1ccc(NC(=S)NCCC2=CCCCC2)cc1	?	-8%	-23%	-12%	?	?
O=C(NCCCNc1ccc([N+](=O)[O-])cc1)C(F)(F)F	9%	-47%	10%	4%	14%	?
COc1ccc(C2CC(=O)Oc3cc(OC)ccc32)cc1 (centres undefined)	-2%	0%	-2%	-5%	1%	-2%
O=C(Nc1ccccc1Cl)c1ccc(C(=O)Nc2ccccc2Cl)cc1	-2%	-19%	-1%	4%	-4%	?
COc1cc(OC)cc(-c2c(Sc3ccccc3)c3cc(-c4ccc(SC)cc4)ccc3n2C)c1	0%	.	-18%	-12%	1%	.
O=C(CSCc1cc(=O)n2ccsc2n1)Nc1ccc(F)cc1	3%	-7%	7%	10%	16%	-2%
Cc1oc(-c2ccc(C(=O)Nc3cccc(C(F)(F)F)c3)cc2)nc1CSc1ccccc1	.	-28%	16µM*	23µM*	.	?
CC(C)CNC(=O)C1(C)CCN1C(=O)c1ccc(C(C)(C)C)cc1 (centres undefined)	6%	-30%	8.2µM*	10µM*	-27%	-2%
CCOC(=O)c1nnn(-c2nc(N3CCCC3)nc(N3CCCC3)n2)c1-c1ccccc1	1%	-5%	?	18µM*	4%	-2%
O=C(NCc1cccs1)C(=O)NCC1OCCCN1S(=O)(=O)c1ccccc1 (centres undefined)	3%	-19%	?	-15%	5%	5%
CC(C)C1C(=O)N(Cc2cn(CCC3OCCCO3)nn2)CCS(=O)(=O)N1Cc1ccc(-c2ccc(Cl)nc2)cc1 (centres undefined)	6%	-5%	23µM*	?	-3%	3%
CCOC(=O)N1CCC(NC(=O)CN(c2ccc(C(C)C)cc2)S(=O)(=O)c2c(C)nn(C)c2C)CC1	2%	7%	4%	?	10%	9%
FC(F)(F)c1cccc(Nc2cc(-c3ccccc3)nc3ncnn23)c1	7%	-2%	?	-29%	4%	-3%
COc1cc(OC)c(C2=NOC(C(=O)NCc3cccnc3)C2)cc1Cl (centres undefined)	?	-13%	15µM*	?	?	3%
O=C(Nc1nnc(Cc2ccccc2F)s1)Nc1ccccc1F	-10%	2%	-21%	?	-23%	-21%

High-throughput results deposited in PubChem BioAssay by National Center for Advancing Translational Sciences (NCATS).
